The full ranking holds about 9,900 sequences; the median of “r (bound/input frequency ratio)” is about 0.7, and the highest 2% start at about 6.5. Shown is part of a subset that was picked to be rich in the highest values.

This is an account of results in article PMC12864922, “TDP-43 directly inhibits mRNA accumulation in neurites through modulation of mRNA stability”.

Sequences and labels used below:
B1: ENSMUSG00000090935.713|Synj2bp (ssRNA)
RNA: GGGAGUUCUACAGUCCGACGAUCGCUUCGAUAUCCGCAUGCUAAAGUCCAGAGCUCUGCUCUCUGAGCAUCUGCCCCAGAUACAGAGGCAGAGUAUGAAGUGGAACAUUGUUUUAUUCCUAGGUGCUCAGGACAGACUGAUCAACCUCCAGUAACAUAUGUGGUUAGUAAGUGCUUCAGCUUGUGUAGCCAUUAAUAACCAAGUCAUAGGAUUGUGAAUCUAAAAUACUCCUGGGUAAAAUUUGUAUUAGAAUGGAAAAAAAAAUGAGGGUCAGAAAGGUGAGCUAACUUCAAGUUAGAUACUCUCUUGCGGUCGCACUAGUGUGGAAUUCUCGGGUGUCAAGG
B2: ENSMUSG00000031028.413|Tub (ssRNA)
RNA: GGGAGUUCUACAGUCCGACGAUCGCUUCGAUAUCCGCAUGCUACCCCUCUUCUUUUUGGUCCUUGGCUGGGUAGCAAAUUGGUGAGAAGAGCAGCCUAGUCUGUAAGAGUGCAGGGCAGCUGGAACCUUAGGCAGCUCCUCUGUAUGCUACCGGCUCCACACCCUAACACUCUCCACCCUCUGCUCCAAACCAGUUCUUCUGCAGAGUGGUGAUGUUAGCUUCCCCAGCUCCUCUCCAAGUCUAGCUUUUUCUGUCCUUCUGGCUCCAAGGUGCUCUGUGUCUGUGUGUGUGUGUCUGUCUGUCUCUUGCGGUCGCACUAGUGUGGAAUUCUCGGGUGUCAAGG
B3: ENSMUSG00000031028.414|Tub (ssRNA)
RNA: GGGAGUUCUACAGUCCGACGAUCGCUUCGAUAUCCGCAUGCUAUUCUUUUUGGUCCUUGGCUGGGUAGCAAAUUGGUGAGAAGAGCAGCCUAGUCUGUAAGAGUGCAGGGCAGCUGGAACCUUAGGCAGCUCCUCUGUAUGCUACCGGCUCCACACCCUAACACUCUCCACCCUCUGCUCCAAACCAGUUCUUCUGCAGAGUGGUGAUGUUAGCUUCCCCAGCUCCUCUCCAAGUCUAGCUUUUUCUGUCCUUCUGGCUCCAAGGUGCUCUGUGUCUGUGUGUGUGUGUCUGUCUGUGUGUGUCUCUUGCGGUCGCACUAGUGUGGAAUUCUCGGGUGUCAAGG
B4: ENSMUSG00000031028.410|Tub (ssRNA)
RNA: GGGAGUUCUACAGUCCGACGAUCGCUUCGAUAUCCGCAUGCUAAGAUCCCUUACCCCUCAUCCCCUCUUCUUUUUGGUCCUUGGCUGGGUAGCAAAUUGGUGAGAAGAGCAGCCUAGUCUGUAAGAGUGCAGGGCAGCUGGAACCUUAGGCAGCUCCUCUGUAUGCUACCGGCUCCACACCCUAACACUCUCCACCCUCUGCUCCAAACCAGUUCUUCUGCAGAGUGGUGAUGUUAGCUUCCCCAGCUCCUCUCCAAGUCUAGCUUUUUCUGUCCUUCUGGCUCCAAGGUGCUCUGUGUCUGUCUCUUGCGGUCGCACUAGUGUGGAAUUCUCGGGUGUCAAGG
B5: ENSMUSG00000031028.415|Tub (ssRNA)
RNA: GGGAGUUCUACAGUCCGACGAUCGCUUCGAUAUCCGCAUGCUAUUGGUCCUUGGCUGGGUAGCAAAUUGGUGAGAAGAGCAGCCUAGUCUGUAAGAGUGCAGGGCAGCUGGAACCUUAGGCAGCUCCUCUGUAUGCUACCGGCUCCACACCCUAACACUCUCCACCCUCUGCUCCAAACCAGUUCUUCUGCAGAGUGGUGAUGUUAGCUUCCCCAGCUCCUCUCCAAGUCUAGCUUUUUCUGUCCUUCUGGCUCCAAGGUGCUCUGUGUCUGUGUGUGUGUGUCUGUCUGUGUGUGUGUGUGUCUCUUGCGGUCGCACUAGUGUGGAAUUCUCGGGUGUCAAGG
B6: ENSMUSG00000031028.411|Tub (ssRNA)
RNA: GGGAGUUCUACAGUCCGACGAUCGCUUCGAUAUCCGCAUGCUACUUACCCCUCAUCCCCUCUUCUUUUUGGUCCUUGGCUGGGUAGCAAAUUGGUGAGAAGAGCAGCCUAGUCUGUAAGAGUGCAGGGCAGCUGGAACCUUAGGCAGCUCCUCUGUAUGCUACCGGCUCCACACCCUAACACUCUCCACCCUCUGCUCCAAACCAGUUCUUCUGCAGAGUGGUGAUGUUAGCUUCCCCAGCUCCUCUCCAAGUCUAGCUUUUUCUGUCCUUCUGGCUCCAAGGUGCUCUGUGUCUGUGUGUGUCUCUUGCGGUCGCACUAGUGUGGAAUUCUCGGGUGUCAAGG
B7: ENSMUSG00000031028.412|Tub (ssRNA)
RNA: GGGAGUUCUACAGUCCGACGAUCGCUUCGAUAUCCGCAUGCUACCUCAUCCCCUCUUCUUUUUGGUCCUUGGCUGGGUAGCAAAUUGGUGAGAAGAGCAGCCUAGUCUGUAAGAGUGCAGGGCAGCUGGAACCUUAGGCAGCUCCUCUGUAUGCUACCGGCUCCACACCCUAACACUCUCCACCCUCUGCUCCAAACCAGUUCUUCUGCAGAGUGGUGAUGUUAGCUUCCCCAGCUCCUCUCCAAGUCUAGCUUUUUCUGUCCUUCUGGCUCCAAGGUGCUCUGUGUCUGUGUGUGUGUGUCUCUCUUGCGGUCGCACUAGUGUGGAAUUCUCGGGUGUCAAGG
B8: ENSMUSG00000043670.304|Diras1 (ssRNA)
RNA: GGGAGUUCUACAGUCCGACGAUCGCUUCGAUAUCCGCAUGCUAGUCACAAAGAGACAGAGAAGCAGAAAGAAGGCUGAAGCCAGAUGACCAAGUAGGCCGGACCCCACUGUGUUCCCUUCUGUGUGCCAGGCACAGGGAGAGCCACAGCCUGAAGCCUGAGUCUGAGCAUAGCUGAGCCCUGACCUCUAGCCAGCCCAGGGCCCCCACAGCUGCCACCUGCUCCCAAGCCCCGGGAGUGGCUCCUGGCUGGACAGGGGGUCACAGCCCUUUCUCAGGGACACACCCUGAUAGCACAAUCUCUGCUCUUGCGGUCGCACUAGUGUGGAAUUCUCGGGUGUCAAGG
B9: ENSMUSG00000029636.41|Wasf3|31:35;229:235 (ssRNA)
RNA: GGGAGUUCUACAGUCCGACGAUCGCUUCGAUAUCCGCAUGCUACACAUCCUUCUGGAUUUGUUGAGUAUUUACACACAAAUACUUAAGUGCCACAGAACACAGCACACCGUGCUGCACACCAGGAAACUCGCAGUAUUAGUGCAUCACCCUGGAACAGCAUCUUGCUUCCCUCUCAGCCGUGAGAGUCCCCUCUCCUGUCCAUCCUGAUUUGGUGGGCUUGCCACGUAUCUGCGCAGCUGCCCCACGUCAGCUCUCUGCAAGAUCACUGGCACACACACUCAGUGAUGUCUUCCAACCAGUGGCUCUUGCGGUCGCACUAGUGUGGAAUUCUCGGGUGUCAAGG
B10: ENSMUSG00000029028.57|Lrrc47 (ssRNA)
RNA: GGGAGUUCUACAGUCCGACGAUCGCUUCGAUAUCCGCAUGCUAGUAGAUCUUUGUAGGUGUAGGUAUGCUGUAGGUAUCUGGGUGUGGGUAUGCUGUAGAUGUCUGUGUAGGUGUGGAUAUGCUGUAGGUAUCUGGGUGUGCUGUAGGUGUCUGUGUGGGUGUGGGUGUGCUGUGGGUGUCUGUGUGGGUGUGCUGUAGGUGUCUGUAGGUGUGGGUAUGCUGCAGGUGUGGGUGUGCUGUAGAUCUCUAUAGGUGUGGGUGUGCUGUAGGGGUCUGUGUGGGUAUAGGUGUGGGUGUGCUGUCUCUUGCGGUCGCACUAGUGUGGAAUUCUCGGGUGUCAAGG
B11: ENSMUSG00000061578.309|Ksr2 (ssRNA)
RNA: GGGAGUUCUACAGUCCGACGAUCGCUUCGAUAUCCGCAUGCUAAAGUAAGAGAGGAGAGAGCCAGGGAGGGCUGAAGCUCUGGGACCCUGAAGUGUCCCCCGGGAACUGGGACUCACUCAUCUUCUCCUGUUUGUAGCUCAAUGACCCAGUGGGUCACAGUUCUAGGCGCUCCAAGGAAGCCAGGGGAGGGGGACUCCUCAGGAAGGAGUGACCAGUCACCUGCCUCCCAGGGUUCUGCCUUGCCCUUAAGCUAGGGUCCUUCAAGCAUCCACAGACUUAGAGUGUGGUGGUAACAUGCUUGUCUCUUGCGGUCGCACUAGUGUGGAAUUCUCGGGUGUCAAGG

The target in this test is TDP-43 (Homo sapiens, UniProt Q13148 1-414). As to the kind of experiment: RNA Bind-n-Seq with designed 260-mer pool; 25 mM Tris-HCl, 150 mM KCl, 3 mM MgCl2, BSA (printed 500 mg/mL), 20 units/mL SUPERase IN; pH not stated; 500 nM RNA pool, 1 h, 4 C; TDP-43 5, 50, 500 nM; high values mean tight binding. Particulars: protein: recombinant; tags: SBP (GST cleaved off with PreScission; pGEX-GST-SBP). In outline: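 Recombinant SBP-tagged TDP-43 at 5, 50 or 500 nM was captured on streptavidin beads, then incubated 1 h at 4 °C with 500 nM of an in vitro-transcribed 260-nt 3′ UTR oligo pool in 25 mM Tris-HCl, 150 mM KCl, 3 mM MgCl2, BSA and SUPERase IN. Bound RNA was washed, eluted with biotin, reverse transcribed, PCR-amplified and sequenced. Binding is R, each oligo's mapped-read-normalized abundance in the bound sample divided by its abundance in input. Duplicates used two independent protein batches.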
TDP-43, sequence (Q13148 whole entry): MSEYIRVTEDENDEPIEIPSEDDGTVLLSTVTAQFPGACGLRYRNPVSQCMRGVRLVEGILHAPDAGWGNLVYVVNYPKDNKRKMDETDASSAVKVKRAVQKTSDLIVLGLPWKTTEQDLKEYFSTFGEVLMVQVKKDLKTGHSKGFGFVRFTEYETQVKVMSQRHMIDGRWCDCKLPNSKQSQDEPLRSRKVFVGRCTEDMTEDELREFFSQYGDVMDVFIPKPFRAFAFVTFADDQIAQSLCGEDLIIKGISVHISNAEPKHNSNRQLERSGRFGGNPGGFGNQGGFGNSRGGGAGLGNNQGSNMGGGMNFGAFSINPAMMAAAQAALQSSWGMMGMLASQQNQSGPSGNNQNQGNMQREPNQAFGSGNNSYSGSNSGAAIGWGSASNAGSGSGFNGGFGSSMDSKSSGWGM
Take B1: the binding signal is 1.85 R (bound/input frequency ratio).

On to B2, for which the binding signal was 3.56 R (bound/input frequency ratio).

On to B3, for which the binding signal was 6.55 R (bound/input frequency ratio).

Consider B4, for which the binding signal was 1.11 R (bound/input frequency ratio).

B5: the binding signal is 6.65 R (bound/input frequency ratio).

Regarding B6, the binding signal is 1.34 R (bound/input frequency ratio).

As to B7, the binding signal is 2.36 R (bound/input frequency ratio).

As to B8, the binding signal is 0.472 R (bound/input frequency ratio).

As to B9, the binding signal was 0.406 R (bound/input frequency ratio).

Take B10: the binding signal is 6.24 R (bound/input frequency ratio).

With B11, the binding signal was 1.33 R (bound/input frequency ratio).
